tim10-1 inh = tim10-1 yeast growth inhibition; 330,000 tested, 2.2% active; inhibition, % at 20 µM; S. cerevisiae tim10-1 ts strain growth, BacTiter-Glo, 24 h;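 active means inhibition of at least 40%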;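 further: mutant grown at 25 °C; 0% = DMSO wells with yeast and 100% = wells holding no yeast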
SKKanGAS inh = inhibitors of SKKanGAS S. pyogenes growth in kanamycin (SK-promoter or general growth effect) | 300,000 tested, 1.3% active | BacTiter-Glo, 6 h | AID 1662 | inhibition, % at 7.5 µM;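 active means mean replicate score, as percent of positive control median, at least 50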;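 further: strain carries kanamycin resistance gene driven by streptokinase promoter and grows in 40 µg/ml kanamycin; loss of luminescence reflects streptokinase promoter inhibition or plain growth inhibition; 0% = median of DMSO wells and 100% = positive control at its reference dose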
NALP3 yeast inh = blocks the NALP3 inflammasome reconstituted in yeast; 330,000 tested, 0.39% active; Yeast reconstituted NLRP3/ASC/caspase-1, beta-gal luminescence, 24 h; inhibition, % at 10 µM;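 active means inhibition of 50% or more; inactive means inhibition below 50%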;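 further: plate controls were induced DMSO wells for no effect and uninduced yeast grown without galactose for full effect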
TIM10 inh = growth inhibitors of TIM10 yeast strain; AID 463195; inhibition, % at 10 µM; S. cerevisiae TIM10 strain growth, BacTiter-Glo luminescence, 24 h; 330,000 tested, 1.4% active;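 active means inhibition of 40% or more at the single tested concentration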;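 further: wild-type TIM10 isogenic control strain grown at permissive 25 °C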
tim23-1 inh = growth inhibitors of tim23-1 mutant yeast; AID 463212; 330,000 tested, 1.3% active; S. cerevisiae tim23-1 growth, BacTiter-Glo luminescence, 24 h; inhibition, % at 20 µM;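 active means growth inhibition of the mutant yeast at or above 50%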;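 further: temperature-sensitive mutant grown at 25 °C; plate controls were DMSO-treated mutant yeast for no effect and medium wells lacking yeast for full effect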
NALP1 yeast inh = inhibitors of NALP1 inflammasome in yeast; inhibition, % at 10 µM; S. cerevisiae NALP1/ASC/caspase-1 growth, X-gal OD620, 72 h; 280,000 tested, 0.61% active; in the data active means inhibition mostly above about 24%, no sharp cut-off; inactive means mostly below about 32%
Active calls of the source: *; ? = inconclusive; / = no result shown. Hits are enriched below; roughly 4.9% of the tested compounds scored in any of these assays.

SMILES	tim10-1 inh	SKKanGAS inh	NALP3 yeast inh	TIM10 inh	tim23-1 inh	NALP1 yeast inh
O=C(c1ccc(O)cc1)c1ccc(C(=O)c2ccc(O)cc2)cc1	15	83*	1	9	-10	10
C(=N\Nc1nncc2ccccc12)/c1ccccn1	-22	2	18	17	49	37*
Oc1cccc(Nc2nc(O)c(/C=C3\C=Nc4ccccc43)s2)c1	-1	/	12	18	-7	-76
O=C(Nc1ccc(F)c(Cl)c1)Nc1csc2ccccc12	0	95*	50	-10	-10	/
COc1ccc(-c2sc3ccc(N4CCOCC4)cc3c2-c2ccc(OC)c(F)c2)cc1	17	12	9	2	-14	2
O=C(Nc1ccccc1C(=O)Nc1nnc(C(F)(F)F)s1)c1ccccc1	13	97*	2	-10	26	17
O=C1c2ccccc2C2=Nc3ccccc3SC(c3ccc(Cl)cc3)C12 (stereo unspecified)	19	78*	-16	15	32	3
CCCCC(CC)C(=O)Oc1ccc(O)c(C(C)(C)C)c1 (stereo unspecified)	23	61*	-9	5	11	36
O=[N+]([O-])c1ccc(/C=N/Nc2nc(-c3ccccc3)c3cc(Br)ccc3n2)o1	-17	95*	44	28	19	25
O=C(Nc1ccncc1)c1cccc(F)c1	4	0	17	-7	9	1
COc1ccc(NC2=C(NCCO)C(=O)c3ccccc3C2=O)cc1	31	11	9	14	20	30
N/C(=N\OC(=O)CCn1cccc(C(F)(F)F)c1=O)c1ccc(Cl)cc1	12	-5	21	7	17	4
O=[N+]([O-])c1ccc(Sc2cccc[n+]2[O-])c2nonc12	/	102*	/	/	/	3
Cc1ccc(C(=O)c2nccn2C)cc1C	-1	0	22	-22	2	9
CC1=NN(C(N)=S)C(=O)C1N=Nc1cccc(Cl)c1 (stereo unspecified)	4	3	27	7	1	13
COC(=O)c1c(NC(=O)CS(=O)(=O)c2ccccc2)sc(C)c1C	26	8	18	22	31	/
CCc1c(C)nc(Nc2nc(C)c3ccc(OC)cc3n2)[nH]c1=O	31	2	7	31	42	2
Cc1ccc(C(=O)N2N=C(c3cccc(NS(C)(=O)=O)c3)CC2c2cccs2)cc1 (stereo unspecified)	22	15	12	18	26	-8
O=C(COC(=O)COc1ccc(Br)cc1)Nc1ccc2c(c1)OCCO2	-11	/	-1	-3	-10	/
CCOC(=O)c1cc(-c2ccc(OC(F)F)cc2)nc2c1c(=O)[nH]c(=O)n2C	19	100*	17	11	13	0
COc1ccc(/C=C/C(=O)NC(=S)NNC(=O)c2cccnc2)cc1OC	25	19	20	12	-3	-1
Cc1cccn2c(=O)c(C(=O)NC3CC(C)CC(C)(C)C3)c(O)nc12 (stereo unspecified)	-10	45	22	-22	11	/
COc1ccc2cc(C(=O)NCc3ccccc3)c(=Nc3ccc(C(=O)O)cc3)oc2c1	1	59*	1	12	4	3
CCc1cc(-c2nc(N)ncc2-c2ccc(Br)cc2)c(O)cc1OC	-31	64*	-3	4	2	20
CC(OC(=O)CCSc1ccccc1)C(=O)Nc1ccc(S(N)(=O)=O)cc1 (stereo unspecified)	1	2	12	16	19	/
SMILES	tim10-1 inh	SKKanGAS inh	NALP3 yeast inh	TIM10 inh	tim23-1 inh	NALP1 yeast inh
C=C(C)COc1ccc(-c2[nH]ncc2Oc2ccc(OC)cc2)c(O)c1	-16	56*	13	29	43	/
c1ccc(CCNc2nc(-c3ccccn3)cs2)cc1	25	121*	24	20	-26	21
CC(C)C[C@H](NC(=O)N1CCn2c1nc1ccccc12)C(=O)NC1CCCCC1	22	-3	8	13	22	12
CC(/C=C1\SC(=S)N(C(C(=O)O)c2ccccc2)C1=O)=C\c1ccccc1 (stereo unspecified)	2	61*	6	7	20	-12
COCCCNC(=O)c1cc(S(=O)(=O)N2CCOCC2)ccc1SCc1cccc(OC)c1OC	18	-7	-6	-8	10	18
CCOC(=O)c1sc(NC(=O)c2cc(-c3ccccc3C)nc3ccccc23)c(C#N)c1C	30	51*	18	2	13	20
CC(NC(=O)c1ccco1)C(=O)N1CCc2ccccc2C1 (stereo unspecified)	-20	-4	13	-37	-15	43*
O=C(NC(Cc1ccccc1)C(=O)N1CCN(c2ccccc2O)CC1)c1ccccc1 (stereo unspecified)	-12	/	10	-21	-11	/
COc1ccc2c(c1)c(CC(=O)NCc1cc([N+](=O)[O-])ccc1O)c(C)n2C(=O)c1ccc(Cl)cc1	1	51*	29	7	-9	6
CC1CCCN(CCCOc2ccc(Br)cc2Cl)C1 (stereo unspecified)	-26	-3	24	-2	-17	26*
COc1ccc(/C=C/C(=O)NCCCNC(=O)/C=C/c2ccc(OC)c(OC)c2)cc1OC	-10	-1	16	4	5	/
COc1ccc(-n2nc3c(c2NC(=O)COc2cccc(OC)c2)CS(=O)(=O)C3)cc1	11	9	-5	4	19	-1
O=C(Oc1ccc(NC2=NS(=O)(=O)c3ccccc32)cc1)c1cccnc1	-23	59*	19	-21	-12	4
O=C(Cn1c(=O)oc2cc(S(=O)(=O)N3CCCC3)ccc21)N1CCN(c2ccccc2)CC1	0	3	14	2	23	39*
Clc1ccccc1-c1nn2c(COc3ccccc3)nnc2s1	34	17	21	25	36	40*
C[C@@H]1CN([C@H](C)CO)C(=O)c2cc(NC(=O)Cc3cn(C)c4ccccc34)ccc2O[C@H]1CN(C)S(=O)(=O)c1ccc(F)cc1	18	/	-17	-6	12	/
COc1ccc(/C=N/NC(=O)c2nc(-c3ccccc3)cc(-c3ccccc3)n2)cc1	27	?	26	12	5	6
Cc1onc(-c2ccccc2)c1C(=O)Nc1ccc(S(=O)(=O)Nc2nccs2)cc1	11	2	10	-17	7	/
O=C(N/N=C/c1ccc(Cl)cc1)C(=O)N1CCCCCC1	-10	/	11	10	24	25*
COc1ccccc1NC(=O)C(CC(C)C)NC(=O)C1CCCCC1 (stereo unspecified)	23	-6	11	17	7	41*
CCOc1ccc(S(=O)(=O)Nc2ccc(C(=O)N/N=C(\C)c3ccc(-n4ccnc4)cc3)cc2)cc1	7	18	2	1	6	35*
O=C(Nc1ccccc1Cl)NC1(C(=O)NCC2CCCO2)CCCCC1 (stereo unspecified)	-1	-1	14	-7	1	12
CS(=O)(=O)c1ccc2nc(NC(=O)c3ccc(NS(=O)(=O)c4cccc([N+](=O)[O-])c4)cc3)sc2c1	-6	62*	28	-22	-30	/

Source: PubChem BioAssay
